Assay results as given in PubChem BioAssay (NCATS).
Inconclusive results are not listed. Active and inactive are the calls of the source. Calls follow the shape of the dose curve; as a rule, active = well fitted curve in the direction sought with a large enough effect; inconclusive = small, poorly fitted or top-dose-only effect, or another doubt; inactive = no such curve, though single readings can be large; an effect the other way counts as inactive or inconclusive.

Assays:
MCC-26 = assay: qHTS assay to identify novel small-molecules to repurpose for Merkel cell carcinoma treatment (AID 1296009); conditions: MCC and control cell lines, CellTiter-Glo viability, 72 h; series mostly up to 46 µM; also: nearly all actives have a fitted effect of over 60% in size; also: potency is read from the fitted curve at half-maximal effect
Summary of the method: (§1)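 Viability readout: ATP luminescence (CellTiter-Glo) after 72 hr drug exposure at 37 degree celsius. Dose-response format was 8 points for NPC and 11 points for MIPE; data normalized to in-plate controls.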

MKL-1 = assay: as above; conditions: MCC and control cell lines, CellTiter-Glo viability, 72 h; series mostly up to 46 µM
Summary of the method: as §1

MKL-2 = assay: as above; conditions: MCC and control cell lines, CellTiter-Glo viability, 72 h; series mostly up to 46 µM
Summary of the method: as §1

UISO = assay: as above; conditions: MCC and control cell lines, CellTiter-Glo viability, 72 h; series mostly up to 46 µM
Summary of the method: as §1

WaGa = assay: as above; conditions: MCC and control cell lines, CellTiter-Glo viability, 72 h; series mostly up to 46 µM
Summary of the method: as §1

NIH3T3 = assay: as above; conditions: MCC and control cell lines, CellTiter-Glo viability, 72 h; series mostly up to 44.8 µM
Summary of the method: as §1

C33A = assay: Primary qHTS to identify gynecologic anti-cancer compounds using libraries of approved drugs and bioactive compounds (AID 1345084); conditions: Gynecologic cancer cell panel viability, ATPlite luminescence, 48 h; series mostly up to 57.5 µM; also: nearly all actives have a fitted effect of over 55% in size
Summary of the method: (§2)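 Measured: luminescence after ATPlite addition (15 min, RT). Exposure: 48 h, 37 C, 5% CO2.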

CASKI = assay: as above; conditions: Gynecologic cancer cell panel viability, ATPlite luminescence, 48 h; series mostly up to 57.5 µM
Summary of the method: as §2

Es-2 = assay: as above; conditions: Gynecologic cancer cell panel viability, ATPlite luminescence, 48 h; series mostly up to 57.5 µM
Summary of the method: as §2
% is scaled to controls: 0 for no effect and ±100 for the full control effect.

O=C(O)CCC=CCC[C@@H]1[C@H](N2CCCCC2)[C@@H](O)C[C@@H]1OCc1ccc(-c2ccccc2)cc1
inactive: Potency (MCC-26) | Potency (MKL-1) | Potency (MKL-2) | Potency (UISO) | Potency (WaGa)

CNC(=O)[C@H](Cc1ccccc1)NC(=O)[C@H](CC(C)C)[C@H](CSc1cccs1)C(=O)NO
inactive: Potency (MCC-26) | Potency (MKL-1) | Potency (MKL-2) | Potency (UISO)

COc1cc2c(cc1OC)CC(=O)N(CCCN(C)C[C@H]1Cc3cc(OC)c(OC)cc31)CC2
inactive: Potency (MCC-26) | Potency (MKL-1) | Potency (MKL-2) | Potency (UISO) | Potency (WaGa)

Cc1cc(CS(=O)(=O)c2ccccc2)cc(OCc2ccc(CN3CCC[C@H]3CO)cc2)c1
inactive: Potency (MCC-26) | Potency (MKL-1) | Potency (MKL-2) | Potency (UISO) | Potency (WaGa)

NC(=O)c1ccc(N(C(N)=O)c2c(F)cccc2F)nc1-c1ccc(F)cc1F
inactive: Potency (MCC-26) | Potency (MKL-1) | Potency (MKL-2) | Potency (NIH3T3) | Potency (UISO) | Potency (WaGa) | Potency (C33A) | Potency (CASKI) | Potency (Es-2)

COc1cc2c(cc1OC)[C@@H]1Cc3ccc(OC)c(OC)c3CN1CC2
active: Potency (MKL-2) 18.7 µM
inactive: Potency (MCC-26) | Potency (MKL-1) | Potency (UISO)

CCC[C@H](N[C@@H](C)C(=O)N1[C@@H]2CCCC[C@H]2C[C@H]1C(=O)O)C(=O)OCC
inactive: Potency (MCC-26) | Potency (MKL-1) | Potency (MKL-2) | Potency (UISO) | Potency (WaGa)

N#CC(=C1Nc2ccccc2S1)c1ccnc(OCc2ccc(CN3CCOCC3)cc2)n1
active: Potency (MKL-1) 0.118 µM | Potency (MKL-2) 0.132 µM | Potency (UISO) 1.48 µM | Potency (WaGa) 0.132 µM
inactive: Potency (MCC-26)

OCCn1cc(-c2ccc3c(c2)CCC3=NO)c(-c2ccncc2)n1
inactive: Potency (MCC-26) | Potency (MKL-1) | Potency (MKL-2) | Potency (UISO) | Potency (WaGa)

CC1(C)OC2CC3C4CC(F)C5=CC(=O)C=CC5(C)C4C(O)CC3(C)[C@]2(C(=O)CO)O1 (stereo partly specified)
inactive: Potency (MCC-26) | Potency (MKL-1) | Potency (MKL-2) | Potency (UISO) | Potency (WaGa)

CN[C@H]1[C@@H](O[C@@H]2[C@H](O[C@@H]3[C@@H](O)[C@@H](O)[C@@H](N=C(N)N)[C@@H](O)[C@@H]3N=C(N)N)O[C@H](C)[C@@]2(O)C=O)O[C@@H](CO)[C@@H](O)[C@H]1O
inactive: activity change, negative = cytotoxicity (MCC-26) -1.52% [at 9.22 µM] | activity change, negative = cytotoxicity (MKL-1) 0.557% [at 9.22 µM] | activity change, negative = cytotoxicity (MKL-2) 13.1% [at 9.22 µM] | activity change, negative = cytotoxicity (UISO) -3% [at 9.22 µM] | activity change, negative = cytotoxicity (WaGa) 11.2% [at 9.22 µM]

C#C[C@]1(O)CC[C@H]2[C@H]3CCc4cc(OC)ccc4[C@H]3CC[C@@]21C
inactive: Potency (MCC-26) | Potency (MKL-1) | Potency (MKL-2) | Potency (UISO) | Potency (WaGa)

Cc1c(-c2cccc3c(CCCOc4cccc5ccccc45)c(C(=O)O)n(Cc4cccnc4)c23)c(COc2ccc(N3CCN([S+](=O)([O-])N(C)C)CC3)cc2)nn1C
inactive: Potency (MCC-26) | Potency (MKL-1) | Potency (MKL-2) | Potency (UISO) | Potency (WaGa)

Cn1c(=O)c(-c2c(Cl)cccc2Cl)cc2cnc(Nc3cccc(C(=O)O)c3)nc21
inactive: Potency (MCC-26) | Potency (MKL-1) | Potency (MKL-2) | Potency (NIH3T3) | Potency (UISO) | Potency (WaGa) | Potency (C33A) | Potency (CASKI) | Potency (Es-2)

COc1ccc2ccc(=O)oc2c1CC=C(C)C
active: Potency (MKL-1) 10.5 µM | Potency (MKL-2) 11.8 µM | Potency (WaGa) 5.26 µM
inactive: Potency (MCC-26) | Potency (UISO)

CC(C)C[C@@H](N)[C@H](O)C(=O)N[C@H](C(=O)N[C@H](C(=O)N[C@@H](CC(=O)O)C(=O)O)C(C)C)C(C)C
inactive: Potency (MCC-26) | Potency (MKL-1) | Potency (MKL-2) | Potency (UISO) | Potency (WaGa)

C=C[C@@H]1CN2CCC1C[C@@H]2C(O)c1ccnc2ccc(OC)cc12 (stereo partly specified)
inactive: Potency (MCC-26) | Potency (MKL-1) | Potency (MKL-2) | Potency (UISO) | Potency (WaGa)

NC(=O)c1nnn(Cc2cc(Cl)c(C(=O)c3ccc(Cl)cc3)c(Cl)c2)c1N
inactive: Potency (MCC-26) | Potency (MKL-1) | Potency (MKL-2) | Potency (UISO) | Potency (WaGa)

CN(CC=CC#CC(C)(C)C)Cc1cccc2ccccc12
inactive: Potency (MCC-26) | Potency (MKL-1) | Potency (MKL-2) | Potency (UISO) | Potency (WaGa)

CC(C)=CCCC(C)=CCCC(C)=CCCC(C)=CCCC(C)=CCCC(C)=CCCC(C)=CCCC(C)=CCCC(C)=CCO
inactive: Potency (MCC-26) | Potency (MKL-1) | Potency (MKL-2) | Potency (UISO) | Potency (WaGa)

Cn1cc(-c2ccc3nnc(Sc4ccc5ncccc5c4)n3n2)cn1
inactive: Potency (MCC-26) | Potency (MKL-1) | Potency (MKL-2) | Potency (UISO) | Potency (WaGa)

CCOc1ccccc1N=Nc1c(C)[nH]n(-c2nc(-c3ccccc3)cs2)c1=O
inactive: Potency (MCC-26) | Potency (MKL-1) | Potency (MKL-2) | Potency (UISO) | Potency (WaGa)

CC1CNc2c(cccc2S(=O)(=O)N[C@@H](CCCN=C(N)N)C(=O)N2CC[C@@H](C)C[C@@H]2C(=O)O)C1 (stereo partly specified)
active: Potency (MKL-1) 16.6 µM | Potency (MKL-2) 3.72 µM | Potency (WaGa) 4.69 µM
inactive: Potency (MCC-26) | Potency (UISO)

CC(C)(F)C[C@H](N[C@@H](c1ccc(-c2ccc(S(C)(=O)=O)cc2)cc1)C(F)(F)F)C(=O)NC1(C#N)CC1
inactive: Potency (MCC-26) | Potency (MKL-1) | Potency (MKL-2) | Potency (UISO) | Potency (WaGa)

CN1N=C(N)c2cn([C@@H]3O[C@H](COP(=O)(O)O)[C@@H](O)[C@@H]3O)c3ncnc1c23
active: Potency (MKL-1) 5.9 µM | Potency (MKL-2) 5.9 µM | Potency (UISO) 0.469 µM | Potency (WaGa) 0.0372 µM
inactive: Potency (MCC-26)
